# Laboratory results published in ChEMBL document CHEMBL2218924, “A broad activity screen in support of a chemogenomic map for kinase signalling research and drug discovery” (Biochem J, 2013).
# Columns and labels:
# [1] = target: T1, Serine/threonine-protein kinase 17A (Homo sapiens) (UniProt Q9UEE5); settings: at 10 µM
# T1 sequence (whole entry): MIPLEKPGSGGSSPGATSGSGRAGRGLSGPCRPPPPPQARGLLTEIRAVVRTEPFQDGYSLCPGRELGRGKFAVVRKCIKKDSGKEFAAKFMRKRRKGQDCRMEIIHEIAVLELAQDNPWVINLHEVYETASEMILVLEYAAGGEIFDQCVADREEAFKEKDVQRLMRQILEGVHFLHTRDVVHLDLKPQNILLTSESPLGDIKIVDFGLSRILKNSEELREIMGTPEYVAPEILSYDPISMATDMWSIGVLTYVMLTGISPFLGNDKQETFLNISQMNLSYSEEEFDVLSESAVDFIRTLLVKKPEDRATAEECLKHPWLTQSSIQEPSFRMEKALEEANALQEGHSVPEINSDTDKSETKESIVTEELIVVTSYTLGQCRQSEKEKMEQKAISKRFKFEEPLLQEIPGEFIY
# [2] = target: T2, Dual specificity tyrosine-phosphorylation-regulated kinase 2 (Homo sapiens) (UniProt Q92630); settings: at 1 µM
# T2 sequence (whole entry): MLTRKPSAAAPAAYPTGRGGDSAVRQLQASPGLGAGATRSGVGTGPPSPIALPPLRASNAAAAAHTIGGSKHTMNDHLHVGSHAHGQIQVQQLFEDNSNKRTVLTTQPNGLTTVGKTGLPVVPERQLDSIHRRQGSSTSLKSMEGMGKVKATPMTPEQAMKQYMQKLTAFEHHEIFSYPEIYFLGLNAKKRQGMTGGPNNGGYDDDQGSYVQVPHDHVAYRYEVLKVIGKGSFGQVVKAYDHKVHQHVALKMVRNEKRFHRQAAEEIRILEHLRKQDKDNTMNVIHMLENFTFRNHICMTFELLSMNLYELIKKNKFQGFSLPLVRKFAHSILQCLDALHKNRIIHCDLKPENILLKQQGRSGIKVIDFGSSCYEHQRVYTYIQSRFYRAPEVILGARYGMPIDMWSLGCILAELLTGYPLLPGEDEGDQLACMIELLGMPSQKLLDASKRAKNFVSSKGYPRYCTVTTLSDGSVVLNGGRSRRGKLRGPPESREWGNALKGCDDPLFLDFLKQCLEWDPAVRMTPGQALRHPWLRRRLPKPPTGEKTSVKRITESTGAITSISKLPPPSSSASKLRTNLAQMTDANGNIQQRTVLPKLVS
# [3] = target: T2, Dual specificity tyrosine-phosphorylation-regulated kinase 2 (Homo sapiens); settings: at 10 µM
# [4] = target: Epidermal growth factor receptor (Homo sapiens) (UniProt P00533); settings: at 1 µM
# [5] = target: Epidermal growth factor receptor (Homo sapiens) (UniProt P00533); settings: at 10 µM
# [6] = target: T3, Ephrin type-A receptor 1 (Homo sapiens) (UniProt P21709); settings: at 1 µM
# T3 sequence (whole entry): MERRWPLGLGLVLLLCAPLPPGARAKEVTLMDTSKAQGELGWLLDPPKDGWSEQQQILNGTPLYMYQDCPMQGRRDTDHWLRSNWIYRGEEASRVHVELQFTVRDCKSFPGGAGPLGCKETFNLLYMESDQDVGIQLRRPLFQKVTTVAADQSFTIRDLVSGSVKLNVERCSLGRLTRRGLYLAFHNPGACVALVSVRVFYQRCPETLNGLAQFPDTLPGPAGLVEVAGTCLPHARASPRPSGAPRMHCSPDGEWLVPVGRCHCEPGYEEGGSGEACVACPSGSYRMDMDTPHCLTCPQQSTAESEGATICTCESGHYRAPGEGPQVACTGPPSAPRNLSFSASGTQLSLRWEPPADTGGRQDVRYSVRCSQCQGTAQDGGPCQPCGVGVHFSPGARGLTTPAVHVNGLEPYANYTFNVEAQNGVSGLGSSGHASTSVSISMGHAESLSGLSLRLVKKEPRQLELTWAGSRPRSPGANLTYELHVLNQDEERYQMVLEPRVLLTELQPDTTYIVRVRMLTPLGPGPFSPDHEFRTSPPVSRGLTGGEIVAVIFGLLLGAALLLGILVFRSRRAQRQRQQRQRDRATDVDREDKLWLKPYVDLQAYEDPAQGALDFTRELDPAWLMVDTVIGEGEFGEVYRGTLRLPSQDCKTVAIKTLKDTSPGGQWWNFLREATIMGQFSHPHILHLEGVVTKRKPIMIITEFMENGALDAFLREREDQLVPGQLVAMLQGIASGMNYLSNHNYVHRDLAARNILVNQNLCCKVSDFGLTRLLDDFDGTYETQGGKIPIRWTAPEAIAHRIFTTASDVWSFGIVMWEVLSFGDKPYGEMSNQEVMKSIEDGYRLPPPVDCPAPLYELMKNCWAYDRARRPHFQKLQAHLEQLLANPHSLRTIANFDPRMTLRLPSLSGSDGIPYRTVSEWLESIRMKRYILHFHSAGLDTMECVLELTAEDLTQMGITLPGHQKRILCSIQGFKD
# [7] = target: T3, Ephrin type-A receptor 1 (Homo sapiens); settings: at 10 µM
# [8] = target: Ephrin type-A receptor 2 (Homo sapiens) (UniProt P29317); settings: at 1 µM
# [9] = target: Ephrin type-A receptor 2 (Homo sapiens) (UniProt P29317); settings: at 10 µM
# [10] = target: T4, Ephrin type-A receptor 3 (Homo sapiens) (UniProt P29320); settings: at 1 µM
# T4 sequence (whole entry): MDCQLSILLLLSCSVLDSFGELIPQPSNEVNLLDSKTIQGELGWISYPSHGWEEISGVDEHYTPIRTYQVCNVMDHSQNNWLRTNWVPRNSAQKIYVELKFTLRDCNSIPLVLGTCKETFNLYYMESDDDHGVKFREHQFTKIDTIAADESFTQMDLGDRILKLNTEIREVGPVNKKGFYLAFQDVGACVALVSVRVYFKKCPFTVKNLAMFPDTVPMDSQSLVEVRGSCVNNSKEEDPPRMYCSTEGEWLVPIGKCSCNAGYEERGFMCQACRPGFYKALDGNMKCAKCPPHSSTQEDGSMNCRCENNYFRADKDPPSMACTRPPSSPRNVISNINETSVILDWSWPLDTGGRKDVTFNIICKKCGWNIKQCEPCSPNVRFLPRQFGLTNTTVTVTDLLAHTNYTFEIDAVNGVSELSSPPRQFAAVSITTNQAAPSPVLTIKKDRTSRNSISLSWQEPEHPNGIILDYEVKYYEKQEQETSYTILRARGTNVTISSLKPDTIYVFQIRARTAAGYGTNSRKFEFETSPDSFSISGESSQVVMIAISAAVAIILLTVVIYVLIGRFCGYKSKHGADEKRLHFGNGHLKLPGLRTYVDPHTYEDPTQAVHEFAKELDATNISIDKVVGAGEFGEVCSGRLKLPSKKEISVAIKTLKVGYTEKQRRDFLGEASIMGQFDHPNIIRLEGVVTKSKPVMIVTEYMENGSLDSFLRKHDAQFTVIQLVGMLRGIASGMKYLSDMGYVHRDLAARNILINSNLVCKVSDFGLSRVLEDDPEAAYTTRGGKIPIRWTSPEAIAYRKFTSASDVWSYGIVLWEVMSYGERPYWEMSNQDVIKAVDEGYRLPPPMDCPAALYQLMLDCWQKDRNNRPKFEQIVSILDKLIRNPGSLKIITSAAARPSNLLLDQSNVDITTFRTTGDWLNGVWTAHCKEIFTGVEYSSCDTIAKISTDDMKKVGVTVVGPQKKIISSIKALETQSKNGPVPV
# [11] = target: T4, Ephrin type-A receptor 3 (Homo sapiens); settings: at 10 µM
# [12] = target: Ephrin type-A receptor 4 (Homo sapiens) (UniProt P54764); settings: at 1 µM
# [13] = target: Ephrin type-A receptor 4 (Homo sapiens) (UniProt P54764); settings: at 10 µM
# [14] = target: Ephrin type-A receptor 5 (Homo sapiens) (UniProt P54756); settings: at 1 µM
# [15] = target: Ephrin type-A receptor 5 (Homo sapiens) (UniProt P54756); settings: at 10 µM
# [16] = target: Ephrin type-A receptor 7 (Homo sapiens) (UniProt Q15375); settings: at 1 µM
# [17] = target: Ephrin type-A receptor 7 (Homo sapiens) (UniProt Q15375); settings: at 10 µM
# [18] = target: T5, Ephrin type-A receptor 8 (Homo sapiens) (UniProt P29322); settings: at 1 µM
# T5 sequence (whole entry): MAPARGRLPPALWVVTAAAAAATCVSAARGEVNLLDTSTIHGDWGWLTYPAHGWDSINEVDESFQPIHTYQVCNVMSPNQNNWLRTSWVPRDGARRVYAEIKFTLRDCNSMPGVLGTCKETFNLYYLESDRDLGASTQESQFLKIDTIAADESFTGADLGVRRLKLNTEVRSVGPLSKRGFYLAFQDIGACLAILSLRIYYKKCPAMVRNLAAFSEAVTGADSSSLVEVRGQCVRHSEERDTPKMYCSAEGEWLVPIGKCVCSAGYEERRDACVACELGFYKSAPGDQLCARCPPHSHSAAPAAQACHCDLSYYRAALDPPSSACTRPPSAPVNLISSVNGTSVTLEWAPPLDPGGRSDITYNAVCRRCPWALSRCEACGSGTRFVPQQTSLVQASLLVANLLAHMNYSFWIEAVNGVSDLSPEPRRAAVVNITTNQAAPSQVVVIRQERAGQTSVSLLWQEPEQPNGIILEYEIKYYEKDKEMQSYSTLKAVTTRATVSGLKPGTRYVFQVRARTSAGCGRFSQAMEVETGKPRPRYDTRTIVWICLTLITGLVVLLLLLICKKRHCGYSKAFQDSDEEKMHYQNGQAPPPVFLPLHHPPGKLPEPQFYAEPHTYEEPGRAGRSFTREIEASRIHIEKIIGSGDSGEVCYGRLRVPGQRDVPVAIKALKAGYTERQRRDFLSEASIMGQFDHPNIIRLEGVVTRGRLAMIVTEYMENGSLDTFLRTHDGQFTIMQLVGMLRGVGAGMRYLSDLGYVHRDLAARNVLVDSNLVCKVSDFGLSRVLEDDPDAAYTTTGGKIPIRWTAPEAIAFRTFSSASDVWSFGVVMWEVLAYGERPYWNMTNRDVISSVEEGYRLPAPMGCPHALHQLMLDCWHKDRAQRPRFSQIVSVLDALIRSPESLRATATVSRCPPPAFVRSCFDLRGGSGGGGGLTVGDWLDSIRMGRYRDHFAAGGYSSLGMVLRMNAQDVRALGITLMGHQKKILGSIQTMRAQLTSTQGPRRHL
# [19] = target: T5, Ephrin type-A receptor 8 (Homo sapiens); settings: at 10 µM
# [20] = target: T6, Ephrin type-B receptor 1 (Homo sapiens) (UniProt P54762); settings: at 1 µM
# T6 sequence (whole entry): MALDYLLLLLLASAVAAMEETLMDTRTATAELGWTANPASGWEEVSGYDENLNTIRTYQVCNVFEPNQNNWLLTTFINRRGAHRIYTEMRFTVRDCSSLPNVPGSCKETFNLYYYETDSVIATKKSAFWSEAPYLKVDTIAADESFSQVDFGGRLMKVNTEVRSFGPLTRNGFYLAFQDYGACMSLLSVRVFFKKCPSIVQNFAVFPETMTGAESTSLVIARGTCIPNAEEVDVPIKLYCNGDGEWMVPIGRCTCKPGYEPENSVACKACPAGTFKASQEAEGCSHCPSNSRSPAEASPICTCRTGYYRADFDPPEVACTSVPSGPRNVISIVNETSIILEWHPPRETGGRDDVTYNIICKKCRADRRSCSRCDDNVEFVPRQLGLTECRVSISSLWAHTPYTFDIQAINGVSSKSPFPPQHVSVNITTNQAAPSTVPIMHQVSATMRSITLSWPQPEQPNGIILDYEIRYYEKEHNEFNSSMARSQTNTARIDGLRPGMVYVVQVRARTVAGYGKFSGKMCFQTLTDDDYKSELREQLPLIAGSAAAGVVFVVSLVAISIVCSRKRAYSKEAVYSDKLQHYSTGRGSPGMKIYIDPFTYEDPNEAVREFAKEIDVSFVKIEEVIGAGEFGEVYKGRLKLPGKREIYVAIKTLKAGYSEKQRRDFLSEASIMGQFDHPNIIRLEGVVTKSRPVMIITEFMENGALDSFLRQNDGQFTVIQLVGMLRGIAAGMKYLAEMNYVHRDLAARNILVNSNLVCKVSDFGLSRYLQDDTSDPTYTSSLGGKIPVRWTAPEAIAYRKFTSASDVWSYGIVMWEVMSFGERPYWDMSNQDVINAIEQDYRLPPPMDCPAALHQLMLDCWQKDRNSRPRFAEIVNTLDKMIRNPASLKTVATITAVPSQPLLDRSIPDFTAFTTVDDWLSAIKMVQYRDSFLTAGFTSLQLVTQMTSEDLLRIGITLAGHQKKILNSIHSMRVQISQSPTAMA
# Chain of Ephrin type-A receptor 5 (Homo sapiens) (P54756 whole entry): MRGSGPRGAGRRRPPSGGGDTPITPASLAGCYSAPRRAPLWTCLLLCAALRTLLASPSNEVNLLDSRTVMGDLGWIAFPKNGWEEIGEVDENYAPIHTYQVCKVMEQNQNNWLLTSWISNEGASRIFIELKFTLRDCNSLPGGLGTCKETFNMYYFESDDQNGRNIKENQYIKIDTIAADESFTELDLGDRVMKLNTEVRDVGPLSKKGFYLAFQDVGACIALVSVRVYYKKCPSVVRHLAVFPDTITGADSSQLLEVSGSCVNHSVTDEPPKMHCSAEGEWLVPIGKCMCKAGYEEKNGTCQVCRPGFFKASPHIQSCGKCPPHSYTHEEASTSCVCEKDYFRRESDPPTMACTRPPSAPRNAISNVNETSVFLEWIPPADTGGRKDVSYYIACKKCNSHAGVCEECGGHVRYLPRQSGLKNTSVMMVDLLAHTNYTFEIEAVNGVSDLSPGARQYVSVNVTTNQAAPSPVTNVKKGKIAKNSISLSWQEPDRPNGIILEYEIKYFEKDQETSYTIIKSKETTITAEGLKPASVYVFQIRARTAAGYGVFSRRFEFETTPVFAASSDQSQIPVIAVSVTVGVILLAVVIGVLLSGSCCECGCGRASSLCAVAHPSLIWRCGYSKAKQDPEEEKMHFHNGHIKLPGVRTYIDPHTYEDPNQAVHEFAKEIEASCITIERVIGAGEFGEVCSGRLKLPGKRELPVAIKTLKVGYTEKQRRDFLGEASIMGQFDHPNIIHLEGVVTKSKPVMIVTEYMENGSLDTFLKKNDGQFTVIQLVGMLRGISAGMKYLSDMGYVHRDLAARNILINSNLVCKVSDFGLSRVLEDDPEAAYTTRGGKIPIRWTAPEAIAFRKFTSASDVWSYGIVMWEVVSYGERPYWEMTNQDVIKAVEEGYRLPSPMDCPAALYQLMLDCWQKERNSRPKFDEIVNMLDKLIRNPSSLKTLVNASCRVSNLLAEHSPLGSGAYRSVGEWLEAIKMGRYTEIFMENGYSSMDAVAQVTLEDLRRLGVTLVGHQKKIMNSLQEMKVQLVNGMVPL
# Chain of Ephrin type-A receptor 2 (Homo sapiens) (P29317 whole entry): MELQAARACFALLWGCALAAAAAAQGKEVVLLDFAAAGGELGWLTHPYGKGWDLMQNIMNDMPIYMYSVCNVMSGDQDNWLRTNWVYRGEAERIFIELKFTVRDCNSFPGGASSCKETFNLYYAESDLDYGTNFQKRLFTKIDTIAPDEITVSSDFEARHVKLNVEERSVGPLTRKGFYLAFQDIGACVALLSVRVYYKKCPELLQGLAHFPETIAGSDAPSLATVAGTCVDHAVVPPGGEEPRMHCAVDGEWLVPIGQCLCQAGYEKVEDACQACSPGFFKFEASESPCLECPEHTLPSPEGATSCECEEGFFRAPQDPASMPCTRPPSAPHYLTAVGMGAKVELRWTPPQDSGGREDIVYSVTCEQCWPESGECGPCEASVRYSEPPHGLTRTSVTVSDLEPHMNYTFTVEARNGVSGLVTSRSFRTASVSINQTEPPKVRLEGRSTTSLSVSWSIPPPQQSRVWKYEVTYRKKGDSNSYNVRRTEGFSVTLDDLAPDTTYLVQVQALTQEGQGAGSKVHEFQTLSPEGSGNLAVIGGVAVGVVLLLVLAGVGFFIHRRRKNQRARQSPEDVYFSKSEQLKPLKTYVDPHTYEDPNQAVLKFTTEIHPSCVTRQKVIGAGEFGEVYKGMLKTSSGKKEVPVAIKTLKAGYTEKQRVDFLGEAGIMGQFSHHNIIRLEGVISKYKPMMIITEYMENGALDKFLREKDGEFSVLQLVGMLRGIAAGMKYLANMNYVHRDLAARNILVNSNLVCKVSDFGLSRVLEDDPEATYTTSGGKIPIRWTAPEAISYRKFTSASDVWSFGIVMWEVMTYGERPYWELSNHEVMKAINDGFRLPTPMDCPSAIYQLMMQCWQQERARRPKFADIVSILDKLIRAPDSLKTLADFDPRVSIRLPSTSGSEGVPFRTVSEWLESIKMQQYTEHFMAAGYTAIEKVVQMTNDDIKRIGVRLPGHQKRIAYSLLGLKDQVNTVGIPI
# Chain of Ephrin type-A receptor 7 (Homo sapiens) (Q15375 28-998 limits assumed): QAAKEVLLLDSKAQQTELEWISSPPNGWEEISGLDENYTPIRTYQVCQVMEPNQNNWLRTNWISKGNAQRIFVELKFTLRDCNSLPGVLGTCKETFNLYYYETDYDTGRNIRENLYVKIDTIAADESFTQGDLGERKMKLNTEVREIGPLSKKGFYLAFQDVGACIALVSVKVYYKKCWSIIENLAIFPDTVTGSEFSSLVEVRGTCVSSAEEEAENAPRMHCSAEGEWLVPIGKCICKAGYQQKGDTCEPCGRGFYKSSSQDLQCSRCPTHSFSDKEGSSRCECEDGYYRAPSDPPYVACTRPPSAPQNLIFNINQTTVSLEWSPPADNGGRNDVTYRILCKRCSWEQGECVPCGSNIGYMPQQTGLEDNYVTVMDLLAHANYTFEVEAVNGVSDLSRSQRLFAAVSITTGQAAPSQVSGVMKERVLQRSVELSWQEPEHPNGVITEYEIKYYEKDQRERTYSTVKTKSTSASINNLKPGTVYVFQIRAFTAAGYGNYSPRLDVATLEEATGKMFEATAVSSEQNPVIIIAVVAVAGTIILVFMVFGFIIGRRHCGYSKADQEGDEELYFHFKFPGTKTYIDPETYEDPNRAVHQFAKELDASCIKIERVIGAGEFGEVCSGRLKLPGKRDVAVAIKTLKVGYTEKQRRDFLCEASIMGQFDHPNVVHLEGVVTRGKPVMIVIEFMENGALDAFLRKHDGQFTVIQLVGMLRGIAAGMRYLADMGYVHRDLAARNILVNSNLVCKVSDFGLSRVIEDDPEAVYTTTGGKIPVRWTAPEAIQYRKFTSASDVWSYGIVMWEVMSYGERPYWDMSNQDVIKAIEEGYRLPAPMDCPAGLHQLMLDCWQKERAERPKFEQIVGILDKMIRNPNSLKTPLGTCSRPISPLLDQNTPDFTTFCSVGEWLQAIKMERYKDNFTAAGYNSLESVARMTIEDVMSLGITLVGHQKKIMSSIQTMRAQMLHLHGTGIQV
# Chain of Ephrin type-A receptor 4 (Homo sapiens) (P54764 whole entry): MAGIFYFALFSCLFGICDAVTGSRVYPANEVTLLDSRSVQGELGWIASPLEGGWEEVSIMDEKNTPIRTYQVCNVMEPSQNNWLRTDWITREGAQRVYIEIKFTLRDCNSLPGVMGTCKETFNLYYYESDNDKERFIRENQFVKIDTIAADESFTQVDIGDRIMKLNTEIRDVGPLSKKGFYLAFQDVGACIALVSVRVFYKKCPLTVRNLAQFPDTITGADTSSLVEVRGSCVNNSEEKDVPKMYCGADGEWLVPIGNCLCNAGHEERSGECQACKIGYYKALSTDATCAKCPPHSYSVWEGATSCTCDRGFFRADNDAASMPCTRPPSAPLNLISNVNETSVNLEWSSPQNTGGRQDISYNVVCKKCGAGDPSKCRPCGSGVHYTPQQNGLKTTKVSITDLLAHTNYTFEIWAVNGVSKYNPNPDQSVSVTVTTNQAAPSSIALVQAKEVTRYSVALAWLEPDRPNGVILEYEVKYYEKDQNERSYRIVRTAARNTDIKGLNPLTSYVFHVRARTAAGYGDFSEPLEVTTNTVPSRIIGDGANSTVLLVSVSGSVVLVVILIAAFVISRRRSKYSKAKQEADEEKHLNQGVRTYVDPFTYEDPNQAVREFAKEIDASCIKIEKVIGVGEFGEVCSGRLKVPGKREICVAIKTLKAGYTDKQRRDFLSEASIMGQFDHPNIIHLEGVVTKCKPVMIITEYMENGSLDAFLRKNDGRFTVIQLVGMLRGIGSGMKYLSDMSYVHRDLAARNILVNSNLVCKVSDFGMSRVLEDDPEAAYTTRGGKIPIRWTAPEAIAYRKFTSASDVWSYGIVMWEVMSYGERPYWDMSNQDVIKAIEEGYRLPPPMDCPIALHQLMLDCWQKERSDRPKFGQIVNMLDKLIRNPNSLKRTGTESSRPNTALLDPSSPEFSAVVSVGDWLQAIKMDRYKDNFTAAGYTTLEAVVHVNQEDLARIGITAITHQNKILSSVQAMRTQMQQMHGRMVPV
Compound,residual activity [1] [%],residual activity [2] [%],residual activity [3] [%],residual activity [4] [%],residual activity [5] [%],residual activity [6] [%],residual activity [7] [%],residual activity [8] [%],residual activity [9] [%],residual activity [10] [%],residual activity [11] [%],residual activity [12] [%],residual activity [13] [%],residual activity [14] [%],residual activity [15] [%],residual activity [16] [%],residual activity [17] [%],residual activity [18] [%],residual activity [19] [%],residual activity [20] [%]
CCN(CC)CCCCN1c2ccccc2Oc2ccc(Cl)cc21,138,105,103,124,127,102,124,108,109,113,97,116,100,108,113,105,103,98,114,100
CC(C)n1cnc2/c(=N/c3cccc(Cl)c3)nc(NCCO)[nH]c21,83,95,69,,,86,42,82,65,82,54,110,75,102,43,83,43,97,77,81
Cc1nc(-c2ccccc2)c(-c2ccncc2)o1,77,99,87,,,103,81,93,59,92,77,109,102,35,29,94,89,65,54,63
Cn1cnc2cc3c(Nc4cccc(Br)c4)ncnc3cc21,28,98,79,,,60,49,89,62,90,30,106,88,82,40,77,39,86,63,70
